Records with an inconclusive call do not appear. Activity calls are given as the source filed them. Calls come from the whole dose curve; as a rule, active = well fitted curve in the direction sought with a large enough effect; inconclusive = small, poorly fitted or top-dose-only effect, or another doubt; inactive = no such curve, though single readings can be large; an effect the other way counts as inactive or inconclusive.

Results on ten molecules are retold here after PubChem BioAssay (NCATS).

The nature of assay [1]: qHTS for Inhibitors of the Aldehyde Dehydrogenase Family (ALDH1A2, ALDH1A3, ALDH2, ALDH3A1) (AID 2061307). For Potency: test system not described further here; potency is the fitted concentration of half-maximal effect. Note: nearly all actives have a fitted effect of over 50% in size.
Assay [2] concerns the target Aldehyde dehydrogenase, mitochondrial (Homo sapiens) (UniProt P05091). The assay can be described thus: qHTS for Inhibitors of the Aldehyde Dehydrogenase Family (ALDH2) Primary screen (AID 2061308). Note: nearly all actives have a fitted effect of over 55% in size. Note: potency is the fitted concentration of half-maximal effect.
The target of assay [3] is Retinal dehydrogenase 2 (Homo sapiens) (UniProt O94788). As to the kind of experiment: qHTS for Inhibitors of the Aldehyde Dehydrogenase Family (ALDH1A2) Confirmation screens (AID 2061314). Note: nearly all actives have a fitted effect of over 65% in size. Note: potency is the fitted concentration of half-maximal effect.
Assay [4] has as its target Retinaldehyde dehydrogenase 3 (Homo sapiens) (UniProt P47895). The assay can be described thus: qHTS for Inhibitors of the Aldehyde Dehydrogenase Family (ALDH1A3) Primary screen (AID 2061315).
Assay [5] shares this target. The assay can be described thus: qHTS for Inhibitors of the Aldehyde Dehydrogenase Family (ALDH1A3) Confirmatory screens (AID 2061311). Note: nearly all actives have a fitted effect of over 60% in size. Note: potency is the fitted concentration of half-maximal effect.
For assay [6], the target named is Aldehyde dehydrogenase 1A1 (Homo sapiens) (UniProt P00352). As to the kind of experiment: qHTS for Inhibitors of the Aldehyde Dehydrogenase Family (ALDH1A1) Confirmatory screens (AID 2061316). Note: nearly all actives have a fitted effect of over 65% in size. Note: potency is the fitted concentration of half-maximal effect.
The nature of assay [7]: BET inhibitor-based combinations targeting novel dependencies in MECOM-rearranged (r) AML: OCI-AML3 cell line (AID 2202232). Note: potency is the fitted concentration of half-maximal effect; nearly all actives have a fitted effect of over 35% in size. The note with it: Potency: OCI-AML3 viability. In outline: (§1)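 Viability of cells (500 per well) is scored by luminescent CellTiter-Glo at 48 hr post-dosing. Eleven-point titrations are normalized to DMSO and empty controls and reduced to AUC values.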

Assay [8] is described as follows: BET inhibitor-based combinations targeting novel dependencies in MECOM-rearranged (r) AML: HNT-34 cell line (AID 2202234). Note: potency is the fitted concentration of half-maximal effect; nearly all actives have a fitted effect of over 35% in size. In a few lines:
(§2)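 Using pin-tool transfer, drugs were added in 11 doses to cells (500/well), incubated 48 hr, and assessed with CellTiter-Glo. Z-AUC is a mean-centring transformation applied separately to each screened line.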

Assay [9] is described as follows: BET inhibitor-based combinations targeting novel dependencies in MECOM-rearranged (r) AML: UCSD-AML1 cell line (AID 2202235). Note: potency is the fitted concentration of half-maximal effect; nearly all actives have a fitted effect of over 40% in size. In outline: as §2
Assay [10] in a line: BET inhibitor-based combinations targeting novel dependencies in MECOM-rearranged (r) AML: AML-191 cell line (AID 2202236; note: potency is the fitted concentration of half-maximal effect; nearly all actives have a fitted effect of over 35% in size). In outline:
as §1

Assay [11] is described as follows: BET inhibitor-based combinations targeting novel dependencies in MECOM-rearranged (r) AML: AML-194 cell line (AID 2202237; note: potency is the fitted concentration of half-maximal effect; nearly all actives have a fitted effect of over 40% in size). In a few lines: as §1

Regarding `CCOc1ccc(CCNC(=O)c2cc3c(s2)CCC3)cc1OCC`, the Potency result in [1], in [2] and in assay [4] was “inactive” each time. Besides, in assay [3], the Potency was 14.2 µM (active).

As to `N#Cc1c(-c2cccc(Cl)c2)no[n+]1[O-]`, the Potency was 12.7 µM (active) in assay [1], 8.91 µM (active) in assay [2] and 5.04 µM (active) in assay [3]. For the same molecule, in assay [4], the Potency entry is “inactive”.

As to `N#Cc1cccnc1SC1=NS(=O)(=O)c2ccccc21`, the Potency in [1] was 0.891 µM (active); in assay [2], 3.16 µM (active); in assay [5] it was 1.27 µM (active); in assay [6] it was 0.0712 µM (active).

Regarding `O=C(OCC#CCSc1nnc(-c2cccc3ccccc23)o1)c1ccncc1`, the Potency entry in assay [1], in assay [2], in assay [4] and in [6] was “inactive” throughout. For the same molecule, the Potency in assay [5] was 2.01 µM (active).

Regarding `Cc1ccc(NC(=O)CN2C(=O)N/C(=C\c3cccn3-c3ccc(C(=O)O)cc3)C2=O)cc1`, the Potency result in assay [1], in assay [2], in assay [5] and in assay [4] was “inactive” throughout.

On to `NC(=O)C1CCN(c2nc(-c3cc4ccccc4o3)cs2)CC1`, for which the Potency in assay [1] was 2.83 µM (active); in [6], 6.34 µM (active). The Potency entry in [2], in assay [5] and in assay [4] was “inactive” throughout.

With `CCCCN1C(=O)c2ccccc2NC1c1ccc(OC)c(COc2ccc(NC(C)=O)cc2)c1` (stereo not drawn), the Potency is 7.12 µM (active) in [1] and 12.6 µM (active) in assay [5]. The Potency result in [2] and in [4] was “inactive” each time.

Take `N#Cc1nc(Nc2ccccc2)nc(NC2CCCCC2)n1`: the Potency in assay [1] was 0.708 µM (active). Moreover, the Potency result in [2], in assay [3] and in [4] was “inactive” in each case.

As to `C=C1[C@@H](OC(C)=O)CC[C@@]2(C)[C@@H](OC(C)=O)[C@H](OC(C)=O)C3=C(C)C[C@H](OC(=O)C(C)CC)[C@@H]([C@@H](OC(C)=O)[C@H]12)C3(C)C` (stereo partly drawn), the Potency entry in assay [1], in [5], in [4] and in assay [6] was “inactive” in each case. Further, the Potency in assay [2] is 2.51 µM (active).

Turning to `Cc1ccc(S(=O)(=O)Nc2cc(C(F)(F)F)ccc2C(=O)Nc2nc(-c3ccccc3)cs2)cc1`, the Potency is 0.355 µM (active) in [1]; 7.42 µM (active) in assay [7]; 7.42 µM (active) in assay [8]; 8.33 µM (active) in assay [9]; 5.9 µM (active) in assay [10]; 9.34 µM (active) in assay [11]. Also, the Potency entry in assay [2], in [5] and in assay [4] was “inactive” throughout.
